# Experimental data reported in PubChem BioAssay AID743446 (Broad Institute, 2014).
# Measured potencies and affinities stand elsewhere. The source made the active and inactive calls. How the calls were made is not given here.
# Assay: viability loss in HEK293 cells – cell-based, plate reader, cherry-picked samples, cytotoxicity control, dose response (AID 743446)
# Details: hits give low values; at 26 µM unless noted
row,SMILES,max activity
1,CC(=O)Nc1cccc(-c2ccnc3c2CC(C(=O)NCc2cccnc2)O3)c1 (stereo not given),0% [setting not given] (inactive)
2,CCC(=O)N(C)C[C@H]1Oc2cc(C#CCC(C)C)ccc2S(=O)(=O)N([C@H](C)CO)C[C@@H]1C,21.8% [at 0.05 µM] (inactive)
3,C[C@H](CO)N1C[C@H](C)[C@H](CN(C)C(=O)Nc2ccc3c(c2)OCO3)OCCCC[C@H](C)Oc2ccc(NC(=O)NC3CCCCC3)cc2C1=O,-16.6% (inactive)
4,COc1ccc(NC(=O)N(C)C[C@@H]2OCCCC[C@H](C)Oc3ccc(NC(=O)C4CCCCC4)cc3C(=O)N([C@H](C)CO)C[C@@H]2C)cc1,11.8% (inactive)
5,COc1ccc(S(=O)(=O)Nc2ccc3c(c2)C(=O)N([C@H](C)CO)C[C@H](C)[C@H](CN(C)S(=O)(=O)c2ccc(F)cc2)OCCCC[C@@H](C)O3)cc1,-23.7% [at 12 µM] (inactive)
6,C[C@H](CO)N1C[C@H](C)[C@H](CN(C)C(=O)CN2CCOCC2)Oc2ncc(C#CCN(C)C)cc2C1=O,18.5% [at 0.42 µM] (inactive)
7,O=C(Nc1nc2c(s1)CCCC2)C1COc2ccccc2O1 (stereo not given),55.6% [at 0.05 µM] (inactive)
8,Cc1cnc(NC(=O)c2sc3ccccc3c2Cl)s1,35.5% [at 6 µM] (inactive)
9,C[C@H](CO)N1C[C@H](C)[C@H](CN(C)C(=O)Nc2ccccc2)OCCCC[C@H](C)Oc2ccc(NC(=O)NC3CCCCC3)cc2C1=O,6.41% (inactive)
10,Cc1ccc(-c2nc(-c3ccncc3)no2)c(Cl)c1,10% [at 1.6 µM] (inactive)
